These results are taken from PubChem BioAssay (NCI).

Holding throughout (assay): NCI-60 one-dose screen, 48 h (100 = growth as untreated, 0 = no growth, -100 = all killed)
What all share (settings): 10 µM unless noted

In experiment [1] the test system is T-47D breast.
Experiment [2] concerns BT-549 breast.
In experiment [3] the test system is MDA-MB-435 melanoma.
In experiment [4] the test system is SW-620 colon.
The subject of experiment [5] is MCF7 breast.
Experiment [6] relates to HCT-116 colon.
Experiment [7] deals with HCC-2998 colon.
Experiment [8] has as its system KM12 colon.

“And” between values parts separate entries of the source, which are not always exact repeats. Equal values may be shown once. This is part of a sample that, as a whole, favours compounds with a hit. Of some 83,000 tested, about 20% had one in any assay.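 In brief: 96-well plates, 48 h treatment, single concentration, percent growth endpoint.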 The source made the active and inactive calls. Rule for the calls: active = growth percent below 10; inactive = the rest.

For `C[N+]1=C(/C=C\C=C\c2ccccc2)C(C)(C)c2ccccc21`, the growth in experiment [1] is -1.09% (active); in experiment [2], 22.5% (inactive); in experiment [3], 9.04% (active); in experiment [4], 19.8% (inactive); in experiment [5] it was 7.58% (active); in experiment [6] it was 14.3% (inactive). The growth is 47.9% (inactive) in experiment [7] and 22.2% (inactive) in experiment [8].

Turning to `O=C(NNc1ccccc1)C1CCCN1` (configuration not stated), the growth is 55.6% (inactive) in experiment [1]; 104% (inactive) in experiment [2]; 37.1% (inactive) in experiment [3]; 68.2% (inactive) in experiment [4]; 76.4% (inactive) in experiment [5]; 78.8% (inactive) in experiment [6]. The growth is 82.2% (inactive) in experiment [7] and 31.9% (inactive) in experiment [8].

Turning to `Cc1c(C(=O)OCCCCOC(=O)c2c(C)n(C)c3scc[n+]23)[n+]2ccsc2n1C`, the growth in experiment [1] was 97.1% (inactive); in experiment [2], 110% (inactive); in experiment [3], 109% (inactive); in experiment [4], 125% (inactive); in experiment [5] it was 100% (inactive); in experiment [6], 107% (inactive). In addition, the growth in experiment [7] is 115% (inactive); in experiment [8], 118% (inactive).

For the compound `CN(C)CC1(C)Cc2ccsc2C1O` (configuration not stated), the growth was 113% (inactive) and 100% (inactive) in experiment [1]; 113% (inactive) and 102% (inactive) in experiment [2]; 111% (inactive) and 107% (inactive) in experiment [3]; 105% (inactive) and 112% (inactive) in experiment [4]; 110% (inactive) and 105% (inactive) in experiment [5]; 115% (inactive) and 104% (inactive) in experiment [6]. For the same compound, the growth was 107% (inactive) and 103% (inactive) in experiment [7]; 116% (inactive) and 106% (inactive) in experiment [8].

Regarding `O=C(Nc1ccc2ncsc2c1)c1csc(Nc2ccc3[nH]ncc3c2)n1`, the growth in experiment [1] is 36.4% (inactive); in experiment [2], 73.4% (inactive); in experiment [3] it was -27.1% (active); in experiment [4], 20.9% (inactive); in experiment [5], 21.6% (inactive); in experiment [6], 47.5% (inactive). The growth is 72.5% (inactive) in experiment [7] and 30.9% (inactive) in experiment [8].

`N=C(N)SCc1c2ccccc2c(CSC(=N)N)c2ccccc12`: the growth in experiment [1] is 71.5% (inactive); in experiment [2], 102% (inactive); in experiment [3] it was 74% (inactive); in experiment [4] it was 43.1% (inactive); in experiment [5], 38.3% (inactive); in experiment [6], 40.4% (inactive). In addition, the growth is 79.5% (inactive) in experiment [7] and 59.7% (inactive) in experiment [8].

For the compound `O=C(NCc1ccc(Cn2c(=O)sn(-c3ccc(Cl)cc3)c2=O)cc1)OCc1ccc2c(Cl)cc(Cl)c(O)c2n1`, the growth in experiment [1] was 60.2% (inactive); in experiment [2], 60.6% (inactive); in experiment [3], 54.7% (inactive); in experiment [4], 49.3% (inactive); in experiment [5], 50.3% (inactive); in experiment [6], 29.3% (inactive). For the same compound, the growth in experiment [7] is 67.9% (inactive); in experiment [8], 23.5% (inactive).

For the compound `O=C1/C(=C/c2ccccc2[N+](=O)[O-])Cc2ccccc21`, the growth is 1.93% (active) and 64% (inactive) in experiment [1]; 19.4% (inactive) and 27.3% (inactive) in experiment [2]; 28.4% (inactive) and 36.3% (inactive) in experiment [3]; -56.2% (active) and -45.4% (active) in experiment [4]; 9.87% (active) and 13% (inactive) in experiment [5]; -76.6% (active) and -25.5% (active) in experiment [6]. Further, the growth in experiment [7] was 85% (inactive) and 106% (inactive); in experiment [8], 52% (inactive) and 32.2% (inactive).

On to `COc1ccc(-c2ccc(-c3ccc(C(=N)N)cn3)o2)cc1Cl`, for which the growth in experiment [1] is 31.1% (inactive); in experiment [2], 57.8% (inactive); in experiment [3], -69.4% (active); in experiment [4] it was -50.3% (active); in experiment [5], -31.1% (active); in experiment [6], 0.389% (active). Besides, the growth in experiment [7] was 67.5% (inactive); in experiment [8] it was 16.4% (inactive).

Take `CC/C=C\C/C=C\C[C@H](O)C/C=C1/C(=O)C=C[C@@H]1C/C=C\CCCC(=O)OC`: the growth in experiment [1] is 4.23% (active); in experiment [2], -14.9% (active); in experiment [3], -16.4% (active); in experiment [4] it was -46.3% (active); in experiment [5] it was 2.32% (active); in experiment [6], -63.8% (active). The growth in experiment [7] is -83.9% (active); in experiment [8], -71.6% (active).

`Cc1ccc2[nH]c(=S)[nH]c(=O)c2c1`: the growth was 89% (inactive) in experiment [1]; 101% (inactive) in experiment [2]; 101% (inactive) in experiment [3]; 103% (inactive) in experiment [4]; 99.8% (inactive) in experiment [5]; 101% (inactive) in experiment [6]. Moreover, the growth in experiment [7] was 98.2% (inactive); in experiment [8], 100% (inactive).

For the compound `CC(C)=CCc1cc(O)c(O)c2oc3cc(O)cc(O)c3c(=O)c12`, the growth in experiment [1] was 69.5% (inactive); in experiment [2] it was 75.1% (inactive); in experiment [3] it was 61.1% (inactive); in experiment [4], 61.9% (inactive); in experiment [5], 91.6% (inactive); in experiment [6] it was 43.1% (inactive). Also, the growth in experiment [7] was 104% (inactive); in experiment [8] it was 59.8% (inactive).

As to `Cc1ccc(/C=C2\COc3ccc(O)c(O)c3C2=O)cc1`, the growth in experiment [1] is -7.19% (active); in experiment [2], -13.1% (active); in experiment [3], -24.4% (active); in experiment [4] it was -32.4% (active); in experiment [5], 15.1% (inactive); in experiment [6], -22.9% (active). Besides, the growth was 9.54% (active) in experiment [7] and -19.9% (active) in experiment [8].

On to `O=C1OCC2=C1C(c1cccc([N+](=O)[O-])c1)c1cc3c(cc1N2CCO)CCC3` (configuration not stated), for which the growth in experiment [1] was 65.9% (inactive); in experiment [2], 31.5% (inactive); in experiment [3], -34.9% (active); in experiment [4], 22.2% (inactive); in experiment [5], 20% (inactive); in experiment [6], 7.18% (active). The growth in experiment [7] is 6.84% (active); in experiment [8], 15.7% (inactive).

For the compound `O=Nc1ccc(NO)c2ccccc12`, the growth in experiment [1] was 96.9% (inactive) and 65.8% (inactive); in experiment [2] it was 83.3% (inactive) and 87.8% (inactive); in experiment [3] it was 107% (inactive) and -57.8% (active); in experiment [4], 86% (inactive) and 52.3% (inactive); in experiment [5], 91.5% (inactive) and 64.5% (inactive); in experiment [6], 95% (inactive) and 39.1% (inactive). Further, the growth in experiment [7] is 120% (inactive) and 108% (inactive); in experiment [8], 104% (inactive) and 76.4% (inactive).

Turning to `Cc1cc(N2CCN(CC(=O)Nc3ccc4c(ccn4Cc4ccccc4)c3)CC2)nc(N2CCCCCC2)n1`, the growth in experiment [1] is 42.7% (inactive); in experiment [2] it was 65.1% (inactive); in experiment [3], 60.7% (inactive); in experiment [4], 56.8% (inactive); in experiment [5], 20.5% (inactive); in experiment [6], 38.8% (inactive). The growth in experiment [7] is 64.5% (inactive); in experiment [8], 37.6% (inactive).

As for `O=c1ccc2nc(-c3ccccn3)nn(-c3ccccc3)c-2c1`, the growth in experiment [1] was -28.4% (active); in experiment [2], 86.6% (inactive); in experiment [3], 90.7% (inactive); in experiment [4] it was -61.8% (active); in experiment [5] it was -56% (active); in experiment [6] it was 48.7% (inactive). The figures for the growth in experiment [7] and in experiment [8] were 98.8% (inactive) and 98.4% (inactive), respectively.

Consider `CCN1CCN(C(=O)[C@]23CC[C@@H](C)[C@H](C)[C@@H]2C2=CC[C@@H]4[C@@]5(C)CCC(=O)C(C)(C)[C@@H]5CC[C@@]4(C)[C@]2(C)CC3)CC1`, for which the growth in experiment [1] was 8.54% (active); in experiment [2], -26% (active); in experiment [3] it was 11% (inactive); in experiment [4] it was -50.4% (active); in experiment [5], 4.77% (active); in experiment [6], -48.3% (active). Also, the growth in experiment [7] is 0.569% (active); in experiment [8], 6.9% (active).

Take `Fc1ccc(NC(c2ccc(F)cc2)C2CCN(CCCCc3ccccc3)CC2)cc1` (configuration not stated): the growth in experiment [1] is 22.4% (inactive); in experiment [2] it was 61.1% (inactive); in experiment [3], 43.8% (inactive); in experiment [4], 12.7% (inactive); in experiment [5], 5.18% (active); in experiment [6] it was -55.4% (active). In addition, the growth was 16.3% (inactive) in experiment [7] and 29.9% (inactive) in experiment [8].
